Bioassay records: PubChem BioAssay, National Center for Advancing Translational Sciences (NCATS)
The list is not random: actives were taken first. Their share in the collection is about 1.5%.
FEN1 inh: human FEN1 inhibition; AID 588795; 0.35% of 390,000 active; Recombinant FEN1 flap cleavage, fluorescence, 15 min; Potency, µM (titrated, usually from 114 µM), for the others: at the highest dose activity change, negative = inhibition, usual class: inhibitors; also: potency is read from the fitted curve at half-maximal effect; nearly all actives have a fitted effect of over 65% in size
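Enzyme 10 nM, 15 min RT preincubation with compound; start with substrate 50 nM final; reads at 0 and 15 min; qHTS titration, four-parameter Hill fit.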
RECQ1 helicase: inhibitors of human RECQ1 DNA helicase | Potency, µM (highest dose often 57.3 µM), inactives show top-dose activity, negative = inhibition, hits mostly inhibitors | RECQ1 DNA unwinding, red fluorescence kinetic read | 0.54% of 240,000 active;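 also: potency is read from the fitted curve at half-maximal effect; plate controls were vehicle for no effect and no enzyme for full effect; nearly all actives have a fitted effect of over 30% in size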
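RECQ1T1 50 nM; forked duplex (20 bp + 30-nt ss tails) 200 nM, ATP 2 mM final; pH 8.0, 2 mM MgCl2, 2.5 ug/ml poly(dI-dC); 15 min compound preincubation; discontinuous kinetic read over 2 h at RT.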
WRN helicase inh: inhibitors of human WRN helicase | Q14191 | WRN helicase unwinding, fluorescent forked duplex, kinetic | Potency, µM (top dose mostly 114 µM), for the others: at the top dose activity change, negative = inhibition, hits mostly inhibitors | 0.46% of 360,000 active | AID 651768; also: potency is read from the fitted curve at half-maximal effect; nearly all actives have a fitted effect of over 55% in size
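Fluorescence dequenching readout, ex 525 nm/em 598 nm, kinetic mode: forked duplex DNA (100 nM final) with adjacent fluorophore and quencher unwound by WRN (20 nM final) with 2 mM ATP. Compound preincubation 15 min, room temperature.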
APEX1 inh: inhibitors of human APE1 endonuclease; Potency, µM (highest dose often 65.8 µM), for inactives: top-dose activity change, negative = inhibition, actives largely listed as inhibitors; 0.35% of 350,000 active; recombinant APE1, TAMRA/BHQ-2 abasic DNA cleavage fluorescence; AID 2517; P27695;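 also: potency is read from the fitted curve at half-maximal effect; plate controls were vehicle for no effect and reference inhibitor for full effect; nearly all actives have a fitted effect of over 55% in size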
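APE1 at 0.75 nM preincubated 15 min at room temperature with compound. Reaction then started with 50 nM double-stranded THF-abasic substrate labelled with TAMRA/BHQ-2, and 525/598 nm fluorescence read kinetically. Activity taken as third-minus-first read difference, normalized to DMSO and NSC13755 controls.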
PI5P4K alpha inh: PI5P4K alpha (human) kinase inhibition; AID 652105; PI5P4Kalpha enzyme, ADP-Glo luminescence, 60 min; active compounds read low; 1.2% of 330,000 active; P48426; max response, %; active = max response of -50% or lower; inconclusive = between -30% and -50%; inactive = -30% or higher; also: value at the top dose of about 77 µM
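Compounds were pin-transferred onto PI5P4Kalpha and substrate in HEPES pH 7.4 buffer with EGTA, CHAPS and 5% DMSO. ATP (5 microM final) started the reaction, which ran 60 minutes at room temperature before ADP-Glo detection.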
BLM inh: Bloom syndrome helicase (human) inhibition | P54132 | recombinant BLM DNA unwinding, fluorescence dequenching | Potency, µM (doses to about 56.1 µM), for the others: at the highest dose activity change, negative = inhibition, most hits filed as inhibitors | 0.2% of 350,000 active;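 also: potency is read from the fitted curve at half-maximal effect; plate controls were vehicle for no effect and no enzyme for full effect; nearly all actives have a fitted effect of over 35% in size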
Target sequence (P54132 whole entry, looked up): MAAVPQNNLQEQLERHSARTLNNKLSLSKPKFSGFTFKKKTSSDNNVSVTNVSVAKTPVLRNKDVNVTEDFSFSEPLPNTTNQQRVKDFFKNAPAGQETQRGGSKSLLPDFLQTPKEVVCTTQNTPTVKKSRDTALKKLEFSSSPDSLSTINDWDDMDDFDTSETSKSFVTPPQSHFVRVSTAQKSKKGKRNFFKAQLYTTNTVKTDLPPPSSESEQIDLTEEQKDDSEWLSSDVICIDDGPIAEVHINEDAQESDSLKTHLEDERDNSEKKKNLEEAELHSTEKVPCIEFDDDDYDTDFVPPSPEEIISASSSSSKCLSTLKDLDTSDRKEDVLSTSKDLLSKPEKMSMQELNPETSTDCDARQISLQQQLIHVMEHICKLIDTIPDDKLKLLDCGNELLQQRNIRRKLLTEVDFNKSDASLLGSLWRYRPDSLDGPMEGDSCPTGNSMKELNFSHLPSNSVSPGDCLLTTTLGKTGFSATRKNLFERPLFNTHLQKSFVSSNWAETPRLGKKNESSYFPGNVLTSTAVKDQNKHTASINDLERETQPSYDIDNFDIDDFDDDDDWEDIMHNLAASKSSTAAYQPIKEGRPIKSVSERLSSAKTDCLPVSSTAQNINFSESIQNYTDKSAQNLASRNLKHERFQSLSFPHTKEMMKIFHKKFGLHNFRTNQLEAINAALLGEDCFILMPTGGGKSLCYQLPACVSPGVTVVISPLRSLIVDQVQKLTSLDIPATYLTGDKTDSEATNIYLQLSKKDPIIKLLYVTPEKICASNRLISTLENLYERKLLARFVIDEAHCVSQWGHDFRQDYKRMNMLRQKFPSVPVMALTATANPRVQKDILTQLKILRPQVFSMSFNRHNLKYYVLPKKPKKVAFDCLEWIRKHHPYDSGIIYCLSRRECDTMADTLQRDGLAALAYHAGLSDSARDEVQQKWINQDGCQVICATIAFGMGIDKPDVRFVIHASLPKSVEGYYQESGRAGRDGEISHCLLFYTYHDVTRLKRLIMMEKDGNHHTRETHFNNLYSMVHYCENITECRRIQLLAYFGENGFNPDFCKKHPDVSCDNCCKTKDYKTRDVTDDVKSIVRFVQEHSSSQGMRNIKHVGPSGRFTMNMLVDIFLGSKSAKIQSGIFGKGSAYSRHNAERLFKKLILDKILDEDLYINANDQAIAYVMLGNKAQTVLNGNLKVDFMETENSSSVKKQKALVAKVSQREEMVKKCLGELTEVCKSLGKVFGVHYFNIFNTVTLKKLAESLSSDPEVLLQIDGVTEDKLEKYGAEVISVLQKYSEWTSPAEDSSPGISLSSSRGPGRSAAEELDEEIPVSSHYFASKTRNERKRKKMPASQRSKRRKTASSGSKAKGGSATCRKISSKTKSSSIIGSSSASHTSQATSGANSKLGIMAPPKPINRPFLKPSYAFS
Active calls of the source: *; i = inactive; ? = inconclusive; nt = not tested or not shown; [ ] = another dose, or the depositor's remark. Unless noted, calls follow the shape of the dose curve; as a rule, active = well fitted curve in the direction sought with a large enough effect; inconclusive = small, poorly fitted or top-dose-only effect, or another doubt; inactive = no such curve, though single readings can be large; an effect the other way counts as inactive or inconclusive. Unless noted, % is scaled to controls: 0 for no effect and ±100 for the full control effect.

SMILES | FEN1 inh | RECQ1 helicase | WRN helicase inh | APEX1 inh | PI5P4K alpha inh | BLM inh
CCc1ccccc1NC(=O)CN1CCCN(Cc2cc(C)ccc2C)S1(=O)=O | 3% | nt | nt | nt | nt | -8%
C=C1C(=O)C=C2CN(C(=O)c3ccccc3)[C@@](Cc3ccc(F)cc3)(C(=O)OC)[C@@H]12 | -23% | -14% | -8% | 14% | -77* | -5%
Cc1cccc(N=C2NC(=O)S/C2=C\c2ccco2)c1 | -26% | -5% | -27% | ? | ? | -21%
C/C(N)=C(/C#N)C(=O)CN1C(=O)NC(Cc2c[nH]c3ccccc23)C1=O (configuration not stated) | 3% | nt | -31% | 15µM* | -66* | -18%
O=C(c1coc(=O)c(Br)c1)N1CCCc2ccccc21 | ? | 35µM* | ? | ? | ? | ?
C[C@@]12C=Cc3occc3[C@H]1CC[C@@]13C[C@@H](CC[C@H]12)[C@@](O)(CO)C3 | nt | -17% | nt | -5% | nt | 3%
Cc1ccc(S(=O)(=O)N2CCN(c3cc(-c4cccs4)nc4ccccc34)CC2)cc1 | 1% | nt | nt | nt | nt | nt
NC(=O)COc1ccccc1 | 1% | -6% | 10% | -1% | -6 | -1%
COc1ccc(C2CC(=O)N(CC(=O)Nc3cc(C)ccc3C)c3ccccc3S2)cc1 (configuration not stated) | -1% | nt | nt | nt | nt | -1%
COc1cccc2c1-c1c(O)cccc1C2=O | -21% | nt | -14% | 3% | 5 | -7%
COc1ccc(C(=O)OCC(=O)c2ccco2)cc1[N+](=O)[O-] | nt | nt | -11% | nt | -59* | nt
COc1cccc(Nc2ncc3nc(-c4ccc(F)cc4)c(=O)n(CCC#N)c3n2)c1 | nt | -8% | nt | -2% | nt | 0%
O=C(COC(=O)/C=C/c1ccc(Cl)cc1Cl)Nc1cccc(S(=O)(=O)NC2=NCCC2)c1 | nt | nt | -1%[11.6 µM] | nt | -75* | nt
O=[N+]([O-])c1cc(Cl)cc(/C=N\Nc2ccccn2)c1O | -2% | i | -11% | 0% | -60* | 1%
Cc1cccc(-n2c(C)nnc2SCC(=O)NC(C)c2ccco2)c1 (configuration not stated) | 16% | nt | nt | nt | nt | nt
Cc1ccc(/C=C2/NC(=O)N(Cc3ccc(Br)cc3)C2=O)o1 | -5% | -13% | ? | -2% | ? | -3%
CCc1ccccc1NC(=O)CSc1nnc(CNC(=O)c2ccco2)n1C | -3% | nt | -8% | 46% | 1 | -3%
COC1=C(N)C(=O)c2nc(-c3nc(C(=O)O)c(C)c(-c4ccc(OC)c(OC)c4O)c3N)ccc2C1=O | 4µM* | -17% | ? | -10% | -12 | 3.5µM*
COc1cc(OC)cc(C(=O)NNC(=O)c2ccccn2)c1 | -2% | -13% | -21%[57.1 µM] | 0% | 6 | -8%
O=C(O)c1ccc(NC2=C/C(=N/S(=O)(=O)c3cccs3)c3ccccc3C2=O)cc1 | nt | nt | -16%[11.6 µM] | nt | ? | nt
Cc1ccc(NC(=O)/C(=C\c2ccc([N+](=O)[O-])cc2)NC(=O)c2ccccc2)cc1 | 0% | 12% | 3% | 14% | 3 | -4%
CNC(CC(=O)c1ccc([N+](=O)[O-])cc1)C(Cl)(Cl)Cl (configuration not stated) | 2% | -11% | 45µM* | 4% | -15 | 4%
CC(=O)c1ccc(-c2cnc3c(NC=O)cc(-c4ccc(S(C)(=O)=O)cc4)cn23)cc1 | nt | nt | -19% | nt | ? | nt
CCCCCCCCN1C(=O)[C@H](CC(=O)NCc2ccc(C)o2)C[C@@]2(C(=O)OCC)CCC=C12 | nt | nt | -15% | nt | -61* | nt
N#Cc1c(-c2cccnc2)c2c([nH]c1=S)CCCC2 | 5% | -3% | -31% | 11% | -95* | 0%
SMILES | FEN1 inh | RECQ1 helicase | WRN helicase inh | APEX1 inh | PI5P4K alpha inh | BLM inh
C/C=C(/CC[C@@H](C)[C@H]1CC[C@H]2C3=CC[C@H]4[C@H](C)[C@@H](O)CC[C@]4(C)[C@H]3CC[C@]12C)C(C)C | nt | nt | nt | 4% | nt | nt
COc1cc(/C=C2\CC/C(=C\c3cc(OC)c(OC)c(OC)c3)C2=O)cc(OC)c1OC | -4% | i | -12% | 4% | 1 | -6%
CSc1nc(N2CCN(CCO)CC2)c2sc3nc(-c4ccco4)c4c(c3c2n1)CCC4 | nt | -2% | nt | 17% | nt | 13µM*
O=C(NCCO)c1cccc2c1C(=O)c1ccccc1-2 | -21% | -5% | -3% | -6% | -9 | 1%
O=C(Oc1ccc2c(c1)O/C(=C\c1ccncc1)C2=O)c1cccs1 | 7% | -17% | -14% | 13% | ? | -4%
CC(CSc1n[nH]c(=S)s1)c1ccccc1 (configuration not stated) | 3% | nt | -4% | nt | -54* | nt
Cc1cccc(C(=O)Nc2ccc(C(=O)N/N=C/c3ccco3)cc2)c1 | -18% | nt | 3%[11.6 µM] | nt | -51* | nt
CCOC(=O)c1[nH]c2c(c1C)C(=O)CC(c1ccco1)C2 (configuration not stated) | ? | ? | ? | ? | -68* | -25%
Cc1cc(C)n2c(SCC(=O)N(CCC#N)c3ccc4c(c3)OCCO4)nnc2n1 | nt | nt | -7%[11.6 µM] | nt | -61* | nt
CC(C)(C)n1ncc2c(=O)n(Cc3c(F)ccc(Cl)c3Cl)cnc21 | -14% | nt | nt | 1% | nt | nt
CN(Cc1ccccc1)C(=O)c1ccco1 | -3% | i | -2% | 4% | 4 | -7%
COc1cccc(NC(=O)CSc2nnc(-c3ccco3)c(-c3ccco3)n2)c1 | ? | nt | 45µM* | 7% | -63* | -25%
CN(C)S(=O)(=O)c1cccc(NC(=S)Nc2cccc3cnccc23)c1 | ? | i | -35% | -5% | ? | 13µM*
O=C(NCC1CCCO1)c1cc(-c2ccco2)nc2ccccc12 (configuration not stated) | -4% | -4% | -28% | ? | ? | -14%
N=C1/C(=C\c2ccc(-c3cccc(Cl)c3)o2)C(=O)N=C2SC=C(c3ccccc3)N12 | -2% | -16% | ? | 2% | -55* | ?
Cc1[nH]c2ccccc2c1/C=N/NC(=O)c1cccc(F)c1 | -19% | -8% | 0% | 3% | 1 | -10%
CCCc1[nH][nH]c(=O)c1C(c1ccccc1)C(C#N)C#N (configuration not stated) | 1% | 2% | -17% | -2% | -50* | 1%
Oc1ccc(-c2csc(-c3cccnc3)n2)cc1O | -18% | -28% | ? | 16µM* | -16 | -14%
COc1ccc(-n2nc(C(=O)N(C)c3cccc(C(F)(F)F)c3)c3c4ccccc4n(C)c3c2=O)cc1 | -7% | nt | nt | nt | nt | 0%
COc1ccccc1NCCC(=O)O | -12% | i | 2% | 4% | 1 | 0%
CCOC(=O)C(=C1Nc2ccccc2N1)n1c(-c2cnccn2)nc2ccccc21 | nt | nt | -5% | nt | -7 | nt
C[n+]1ccc(/C=C/c2ccc(C=S)cc2)c2ccccc21 | 50µM* | nt | nt | nt | nt | nt
